# The campaign covered roughly 330,000 compounds. About 660 (0.2%) were called active. What follows is part of a selection rich in actives, with near analogues and random picks from the rest. Values without a mark were called inactive.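 How the source made its calls: active means inhibition of at least 40% at 10 µM in the primary screen; inactive means the rest.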
# Tested on: intestinal alkaline phosphatase [Mus musculus]
# Test: inhibitors of mouse IAP, primary screen, biochemical, luminescence, uHTS (AID 2806);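 further: plate controls were DMSO with enzyme for no effect and no enzyme wells for full effect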
# Conditions: purified mouse IAP, CDP-Star luminescence, 30 min; at 10 µM; stronger effect = higher value
row,Compound,inhibition
1,CSCCC(NC(=O)c1cc([N+](=O)[O-])cc([N+](=O)[O-])c1)c1nc2ccccc2[nH]1 (configuration not stated),-2%
2,Cc1ccc(S(=O)(=O)N2CCN(CC(=O)N/N=C/c3cc([N+](=O)[O-])ccc3Cl)CC2)cc1,14.9%
3,O=[N+]([O-])/C(N=Nc1ccccc1)=N\Nc1ccccc1,-0.1%
4,C=CCC(NC(=O)Cc1ccccc1)C(=O)NCCC (configuration not stated),-3.3%
5,COc1cc(/C=N/NC(=O)CCc2n[nH]c(=O)[nH]c2=O)ccc1O,-0.9%
6,Cc1ccccc1NC(=O)C1CCCN(C(=O)NCc2ccccc2)C1 (configuration not stated),-10.1%
7,O=C(O)C1OC(C(=O)O)C2C1C(F)(F)C2(F)F (configuration not stated),-3.4%
8,COc1ccc(NC(=O)CSc2nnc(C3CC3)n2C)cc1S(=O)(=O)N1CCCCC1,-4.3%
9,CCCCCCCCCOC1OC(CO)C(O)C(O)C1NC(C)=O (configuration not stated),3.6%
10,Cc1c(NC(=O)C(=O)N/N=C/c2cccs2)c(=O)n(-c2ccccc2)n1C,5.7%
11,COc1ccc(CNC(=O)C2CC(c3ccc(C(F)(F)F)cc3)=NO2)cc1 (configuration not stated),41.4% (active)
12,Cc1ccc(-c2nnn(CC(=O)N(CCO)C(C(=O)NC(C)(C)C)c3ccncc3)n2)cc1 (configuration not stated),-1.3%
13,COCC1CCN(C(=O)C2CCC(=O)N(CC3CCCCC3)C2)CC1 (configuration not stated),4.4%
14,Cc1ccc(Cc2cnc(N)s2)o1,50.5% (active)
15,Cc1nc(CC(=O)NNS(=O)(=O)c2ccc(F)c(Cl)c2)cs1,1.6%
16,Cc1ccc(C(=O)N/N=C/c2sc(=O)n(Cc3cccc(C(=O)O)c3)c2Cl)cc1,11.7%
17,Nc1ccc2nc3c(=O)[nH]c(=S)[nH]c3nc2c1,70.9% (active)
18,CN(/C(=N/S(=O)(=O)c1cccs1)c1ccccc1)c1ccc(O)cc1,-15.8%
19,Cc1cccc(-c2nc(CS(=O)CC(=O)NC(C)CCc3ccccc3)c(C)o2)c1 (configuration not stated),-5%
20,O=C(COc1ccccc1[N+](=O)[O-])N/N=C/c1ccc[nH]1,9.7%
21,O=S(=O)(NCc1ccc2c(c1)OCO2)c1cccc2nsnc12,-5.4%
22,O=C(CCCN=C1NS(=O)(=O)c2ccccc21)OCC(=O)c1ccc(F)c(F)c1,-12.2%
23,COCc1cc(C)nc(Nc2cc(C)ccc2C)c1C#N,-3.2%
24,CCN(c1ccccc1)S(=O)(=O)c1cc2c(cc1C)n(C)c(=O)c(=O)n2C,-8%
25,CC(=O)Nc1c2c(nn1-c1cccc(C)c1)CSC2,9.8%
26,CC1CCCCN1S(=O)(=O)CCNC(=O)c1ccccc1 (configuration not stated),8.6%

row,Compound,inhibition
1,CC(C)Oc1ccc(CN2CCC(n3nccc3NC(=O)c3cccnc3)CC2)cc1,-5.5%
2,Cc1nnc(SCC(=O)Nc2ncc3c(n2)CC(C)(C)CC3=O)s1,8.5%
3,O=C(NCCOc1cccnc1)c1ccc(OC2CCN(Cc3ccccn3)CC2)cc1,4.2%
4,NC(=O)c1ccsc1NC(=O)c1ccco1,0.1%
5,CCn1c(C)c(C)c2cc(C(=O)N3CCN(c4cccc(C)c4C)CC3)ccc21,1.5%
6,CCN(c1ccccc1)S(=O)(=O)c1ccc(N)cc1,-11.2%
7,CCC(=O)c1ccc(OCC(=O)OCC(=O)N2CCc3ccccc3C2)cc1,2.5%
8,COC(=O)CN(c1nc(C)c(Cl)c(OC)n1)S(=O)(=O)c1ccc(C)cc1,0.2%
9,COc1ccc(NC(=O)C2CCC(CNc3c(N4CCCCC4)c(=O)c3=O)CC2)c(OC)c1 (configuration not stated),-14.9%
10,CC(NC(=O)c1ccccc1C(=O)O)c1ccc(-n2ccnc2)cc1 (configuration not stated),0.1%
11,COc1cc(C2CC(=O)c3cnc(NC(C)=O)nc3C2)cc(OC)c1OC (configuration not stated),6.1%
12,CCCC(=O)Nc1ccc(C(=O)NCCCn2ccnc2)cc1,-4.6%
13,CCN(CC)S(=O)(=O)c1cc(C(=O)Nc2ccccn2)ccc1C,0.4%
14,C=CCn1c(SCc2nnc(-c3ccccc3)o2)nnc1C(O)c1ccccc1 (configuration not stated),-0.4%
15,CCOc1ccc2nc(Cl)c(C3CC(c4ccccc4)=NN3C(=O)c3cccs3)cc2c1 (configuration not stated),13.7%
16,CCOC(=O)c1c(C)[nH]c(C)c1C(=O)CSc1nc(N)cc(N)n1,2%
17,O=C1CCCN1C(=O)COc1ccc([N+](=O)[O-])cc1,2.6%
18,COc1cccc2[nH]c(C(=O)NCCc3ccccc3)cc12,-19.5%
19,CCOc1ccc(N2C(=O)CN(c3cccc4ccccc34)C2=S)cc1,-14.2%
20,Brc1cnc2ccccc2c1N1CCCCC1,-0.5%
21,O=C(CCCN1C(=O)/C(=C/c2ccco2)SC1=S)Nc1ccccc1,47.8% (active)
22,CCCCn1c(N)c(N(CCOC)C(=O)c2oc3ccc(OC)cc3c2C)c(=O)[nH]c1=O,-5.8%
23,O=C(CCSCCc1ccccn1)Nc1nccs1,-7%
24,Cc1cccc(N)c1SC1CCCCC1O (configuration not stated),2.7%
25,NC(=O)C1CCCN(CC(=O)N2CCN(c3ccccc3)CC2)C1 (configuration not stated),15%
26,CCC(C)(C(=O)NC1CCCCC1)N(C)C(=O)c1ccc2c(c1)OCO2 (configuration not stated),2.8%

row,Compound,inhibition
1,Nc1ccccc1Sc1cc(Cl)nnc1Cl,2.3%
2,COc1ccc(/C=C2/SC(=O)N(CCCCCC(=O)Nc3ccccc3C(=O)O)C2=S)cc1,12.6%
3,COc1cc(/C=N\NC(=O)C2C(=O)NCC2c2ccccc2)cc(OC)c1O (configuration not stated),11.4%
4,CN1C(=O)/C(=C/c2ccco2)SC1=Nc1cccc(C(=O)O)c1,9.6%
5,O=C1N[C@H](Cc2ccccc2)C(=O)N[C@H]1Cc1cn(S(=O)(=O)c2ccccc2)c2ccccc12,-8%
6,Cc1ccc(N2C(=O)c3ccccc3C2(O)c2ncc[nH]2)cc1 (configuration not stated),-9%
7,Nc1ccc(-n2nncc2-c2ccco2)cc1,-3.6%
8,COc1ccc(OC)c(-c2csc(NC(=O)COC(=O)C3CC3)n2)c1,6.9%
9,CC(C)NC(=S)Nc1cccc2cnccc12,9.6%
10,CC(=O)c1c(C)[nH]c(C(=O)NCc2ccc(C)cc2)c1C,-23.4%
11,O=C(CS(=O)(=O)c1ccccc1)Nc1ccc(S(=O)(=O)Nc2ccccn2)cc1,6.7%
12,COC(C[C@@H]1O[C@@H]1C(=O)[C@@H](C)OCc1ccccc1)OC,2.7%
13,Cc1ccc(CNC(=O)C2CCCN2S(=O)(=O)c2ccc3c(c2)C(C)(C)C(=O)N3C)cc1 (configuration not stated),-1%
14,COc1ccccc1-n1cn[nH]c1=S,1.9%
15,Cc1cc(C)c(C)c(S(=O)(=O)N[C@@H](C)C(=O)OC(C)C(=O)NC(N)=O)c1C (some centres not stated),-4.2%
16,O=C1N[C@@H](Cc2ccccc2)C(=O)N2[C@H]1C[C@]1(Br)c3ccccc3N(S(=O)(=O)c3ccccc3)[C@H]21,5.7%
17,CCc1ccc(CN(C)Cc2nc(Cc3ccccc3)no2)nc1,-1.4%
18,Cc1ccc(OCc2nnc(NC(=O)OCC(C)C)s2)cc1,0.4%
19,Cc1nc(C(=O)N2CCCC(C(=O)c3ccc(Cl)cc3)C2)cs1 (configuration not stated),0.3%
20,O=C(Nc1ncc2c(n1)CC(c1ccco1)CC2=O)c1ccc(Cl)cc1 (configuration not stated),0.8%
21,O=C(CCC(=O)OCc1cccc(C(=O)Oc2ccccc2)c1)Nc1cccc2ccccc12,3.6%
22,CCn1c(CSc2nncn2-c2ccc(OC)cc2)nc2cc(S(=O)(=O)N(C)C)ccc21,6.6%
23,O=C(Nc1nnc(SCc2ccccc2Cl)s1)c1cccc([N+](=O)[O-])c1,22.8%
24,O=[N+]([O-])c1cc(Cl)cc(/C=N/NC(=S)Nc2cc(S(=O)(=O)N3CCOCC3)ccc2Cl)c1O,40.5% (active)
25,Cc1[nH]c2ccccc2c1-c1ccc(Cl)nn1,4.1%
26,CCOc1ccc2[nH]c(C(=O)N/N=C/c3cccc(OC)c3OC)cc2c1,10.1%

row,Compound,inhibition
1,O=C(CNS(=O)(=O)c1ccccc1)N1CCN(C(=O)c2ccco2)CC1,2.1%
2,Cc1cccc(NC(=O)c2cc(S(=O)(=O)N3CCC4(CC3)OCCO4)ccc2F)c1,2.1%
3,CCOc1ccc(NC(=O)COC(=O)C2CCC(=O)N2)c([N+](=O)[O-])c1 (configuration not stated),1%
4,O=C(Nc1nnc(CCOCCOCCc2nnc(NC(=O)c3ccco3)s2)s1)c1ccco1,0.5%
5,COc1ccc(OCCCC(=O)OC(C)C(=O)Nc2ccccc2[N+](=O)[O-])cc1 (configuration not stated),1.5%
6,CS(=O)(=O)N(CC(=O)NC1CCCC1)Cc1ccc(F)cc1,3.3%
7,CCc1sc(C(=O)N2CCN(CC(=O)Nc3cccc(F)c3)CC2)cc1C,6.1%
8,C=CCSc1nc(N)cc(=O)[nH]1,4.4%
9,Cc1c(CC(=O)NCC(=O)NCC(=O)O)c(=O)oc2cc3oc4c(c3cc12)CCCC4,3.6%
10,CN(C(=O)CSc1nnc(N)s1)c1c(N)n(Cc2ccccc2)c(=O)[nH]c1=O,3.6%
11,O=C(CNS(=O)(=O)c1ccc2c(c1)OCCCO2)N1CCN(c2ccc(F)cc2)CC1,-6.2%
12,O=C1/C(=C\c2ccccc2Cl)SC(=S)N1CCC(=O)N1CCCc2ccccc21,23.1%
13,O=C(COC(=O)Cn1[nH]c(=O)c2ccccc2c1=O)Nc1c(Cl)cccc1C(F)(F)F,4.1%
14,O=C1C=C(c2cc(C(F)(F)F)cc(C(F)(F)F)c2)C[C@@H](c2ccc3c(c2)OCO3)C1,13.5%
15,CC(C)OC(=O)c1cc(NC(=O)C2C3CCC(O3)C2C(=O)O)cc(C(=O)OC(C)C)c1 (configuration not stated),7.3%
16,COc1ccc(CNC(=O)C2CCCC2)cc1,4.3%
17,CCOc1ccc(NS(=O)(=O)c2cc(C)c(C)cc2C)cc1,-7.7%
18,Cc1ccc(-c2nn(-c3ccccc3)cc2/C=C2\SC(=S)N(CCCCCC(=O)O)C2=O)o1,14.7%
19,Cc1ccc(S(=O)(=O)NCCSC(C)(C)C)cc1,-3.9%
20,C=CC1C(OC2OC(CO)C(O)C(O)C2O)OC=C(C(=O)OC)C1CC1CC(=O)CC(CC(=O)CCc2ccc(O)cc2)O1 (configuration not stated),6.5%
21,Clc1cccc(Cl)c1OCCOCCNCc1ccccc1,-0.1%
22,Clc1ccccc1CSc1nnc(-c2ccco2)c(-c2ccco2)n1,60.4% (active)
23,Cc1occc1-c1nnc(SCC(=O)NC2CCCCC2)o1,-1.8%
24,COc1cc(CN2CCNC(=O)C2CC(=O)NCCc2ncccc2C)cc(OC)c1 (configuration not stated),5.5%

# — PubChem BioAssay AID2806 (Sanford-Burnham Center for Chemical Genomics, 2010)
